Source: PubChem (several laboratories)
An excerpt weighted towards active compounds, which were near 1.8% of everything screened.
NOD2-RIPK2 inh = blocks binding of human NOD2 to RIPK2 | O43353 | inhibition, % at 4.98 µM | CHO BLA complementation NOD2-RIPK2, CCF4 ratio | 360,000 compounds, 0.38% hits; in the data active = inhibition above about 21%;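 note: 0% = vehicle only and 100% = reference blocker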
Target sequence (O43353 whole entry, looked up): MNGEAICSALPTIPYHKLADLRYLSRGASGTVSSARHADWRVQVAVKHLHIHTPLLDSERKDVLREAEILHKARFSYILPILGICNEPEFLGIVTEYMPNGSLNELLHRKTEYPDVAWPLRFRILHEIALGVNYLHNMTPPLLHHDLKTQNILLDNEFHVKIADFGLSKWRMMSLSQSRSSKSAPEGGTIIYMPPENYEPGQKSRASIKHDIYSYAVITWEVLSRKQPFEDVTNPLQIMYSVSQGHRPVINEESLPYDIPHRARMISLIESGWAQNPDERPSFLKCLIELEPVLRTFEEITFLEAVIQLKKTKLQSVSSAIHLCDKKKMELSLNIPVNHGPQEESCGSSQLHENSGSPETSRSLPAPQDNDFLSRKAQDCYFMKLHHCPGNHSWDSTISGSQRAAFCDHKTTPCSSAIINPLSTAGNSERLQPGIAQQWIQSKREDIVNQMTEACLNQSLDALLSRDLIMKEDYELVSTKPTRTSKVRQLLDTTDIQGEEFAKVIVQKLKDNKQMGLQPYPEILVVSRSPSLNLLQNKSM
HTR2A ag = mouse HTR2A agonism via beta-arrestin recruitment | P35363 | CHO-K1 mHTR2A beta-arrestin complementation, luminescence; percent of 30 µM serotonin response | activation, % at 7.6 µM | 360,000 compounds, 0.66% hits;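 active = activation above a run cutoff, the mean activation of all tested compounds plus 3 SD, cut at about 14% in these data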;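 note: 0% = plate median of compound wells and 100% = 30 µM serotonin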
LANA-H2A inh = blocks KSHV LANA binding to histone H2A/H2B; Q9QR71; cell-free LANA-H2A/H2B peptide, fluorescence polarization; inhibition, % (no concentration beside the values); 320,000 compounds, 0.6% hits; AID 2629; in the data active = inhibition mostly above about 10%, no sharp cut-off; inactive = mostly below about 6.7%
Rtt109 HAT inh = blocks Candida albicans Rtt109/Vps75 acetyltransferase activity; purified Rtt109/Vps75, ThioGlo CoA-SH fluorescence, 4 h; inhibition, % at 34.9 µM; 330,000 compounds, 0.16% hits;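 active = inhibition of at least 50% in every replicate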
TLR9-MyD88 block = TLR9-MyD88 interaction inhibition; 340,000 compounds, 0.21% hits; CHO BLA complementation TLR9-MyD88, CCF4 FRET ratio; Q9NR96+Q99836; AID 504734; inhibition, % at 4.98 µM;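 active = inhibition above the mean over all tested compounds plus 3 SD, cut at about 21% in these data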;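 note: 0% = DMSO only wells and 100% = clavulanate BLA inhibitor control wells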
TLR4-MyD88 BLA = TLR4-MyD88 interaction inhibition in cells; HeLa CL3-4 TLR4/MyD88 BLA complementation, FRET ratio; inhibition, % at 8.4 µM; 200,000 compounds, 0.18% hits; in the data active = inhibition above about 25%;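 note: 0% = vehicle and 100% = reference inhibitor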
OPRM1 ag = activates human mu opioid receptor in HTR2A counterscreen | shares compounds with HTR2A ag | U2OS OPRM1 beta-arrestin PathHunter, luminescence; DMSO 0%, DAMGO 9.3 µM 100% | activation, % at 9.3 µM | 2,300 compounds, 5.3% hits | AID 624380;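 active = mean activation above the mean of DMSO-only wells plus 3 SD, cut at about 0.5% in these data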
m5-HT2A ag conf = confirmation of mouse HTR2A serotonin receptor agonists | shares compounds with HTR2A ag | CHO-K1 PathHunter beta-arrestin recruitment, luminescence; DMSO 0%, 30 µM serotonin 100% | activation, % at 7.6 µM | 2,300 compounds, 19% hits | AID 624381;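 active = mean activation across triplicates above the hit threshold derived in the original primary screen, cut at about 15% in these data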
* hit, by the source's call; . = not tested or not shown.

SMILES	NOD2-RIPK2 inh	HTR2A ag	LANA-H2A inh	Rtt109 HAT inh	TLR9-MyD88 block	TLR4-MyD88 BLA	OPRM1 ag	m5-HT2A ag conf
CC(=O)c1cnc(-c2ccccc2Cl)s1	3	-2	3	3	-6	9	.	.
CC(C)c1[nH]nc2c1C1(CCN(Cc3ccccc3)CC1)C(C#N)=C(N)O2	-7	31*	1	7	-10	6	-1	-5
CCOC(=O)[C@]12CCCC=C1N(Cc1ccco1)C(=O)[C@H](CC(=O)N1CCCC1)C2	-6	-1	.	.	.	.	.	.
COc1ccccc1CNS(=O)(=O)c1ccc2c(c1)NC(=O)CO2	-3	16*	.	-4	0	.	-1	-2
O=C(COC(=O)C1COc2ccccc2O1)c1ccccc1 (stereo unspecified)	-14	6	.	.	-1	.	.	.
O=C(c1ccccc1)N1CCN(C(=O)N2CCOCC2)CC1	-3	4	-3	-1	-12	5	.	.
CC(NC(=O)c1cc2cc(Br)ccc2oc1=N)c1ccccc1 (stereo unspecified)	-9	2	4	-5	5	.	.	.
CCCN[C@H]1CCc2nc(N)sc2C1	0	60*	4	7	4	.	0	142*
COc1ccc(C)cc1NC(=O)c1cc(S(=O)(=O)N2CCCCC2)ccc1N1CCOCC1	-19	-1	0	11	1	.	.	.
CCc1ccc(NC(=O)Cn2nnc(C(=O)NCCc3ccc(OC)c(OC)c3)c2N)cc1	2	17*	-3	1	3	.	0	2
CC12CCC(C(=O)OC3CCCCC3)(OC1=O)C2(C)C (stereo unspecified)	-13	0	5	2	0	.	.	.
CC(C)NC(=O)N[C@H]1CC[C@H](CC(=O)NCc2ccc(Oc3ccccc3)cc2)O[C@@H]1CO	-6	15*	.	.	.	.	-1	-4
N#Cc1ccccc1OCCCN1CCC(C(O)(c2ccccc2)c2ccccc2)CC1	9	-5	.	.	.	.	.	.
COc1ccc(NC(=O)c2cnn(-c3ccccc3)c2C)cc1	-1	-1	-12	-5	0	.	.	.
CCC(OC(=O)c1nsc(Cl)c1Cl)C(=O)NCc1cccs1 (stereo unspecified)	-4	27*	2	3	1	2	-1	-3
COc1cccc(N2CCN(S(=O)(=O)c3ccc4nc(-c5ccccc5)[nH]c4c3)CC2)c1	-7	16*	0	-8	1	-5	0	-1
O=C(NC(=S)Nn1cnc2c(cnn2-c2ccccc2)c1=O)c1ccc(Cl)cc1	-2	42*	1	10	-2	14	0	0
CN(C)CC(=O)Nc1ccc2c(c1)[C@H]1C[C@H](CC(=O)NCc3ccc4c(c3)OCO4)O[C@H](CO)[C@H]1O2	-11	0	.	.	0	.	.	.
CCN(CC)CCOC(=O)/C=C/c1ccccc1	-7	-3	0	-8	0	.	.	.
O=C(Nc1ccccc1)c1cc(C2COCCN2C(=O)CCCc2ccccc2)on1 (stereo unspecified)	-14	-3	.	.	.	.	.	.
CCOC(=O)c1csc(-c2csc(CCNC(=O)c3ccccc3)n2)n1	-16	-3	.	.	10	.	.	.
C=CCOC(=O)COc1ccc2c3c(c(=O)oc2c1)CCCC3	-4	16*	.	.	3	.	-1	-3
Cc1cc(OCC(=O)OCC(=O)NCc2ccco2)ccc1Cl	-6	15*	8	-3	-13	.	-1	-2
COc1ccc(NS(=O)(=O)c2cccc(C(=O)NCC(c3ccco3)N(C)C)c2)cc1 (stereo unspecified)	4	-12	3	3	-7	.	.	.
CCOC(=O)CC1C(=O)NCCN1C(=S)NC(=O)c1ccccc1OC (stereo unspecified)	-6	16*	-3	15	-6	.	-1	-3
SMILES	NOD2-RIPK2 inh	HTR2A ag	LANA-H2A inh	Rtt109 HAT inh	TLR9-MyD88 block	TLR4-MyD88 BLA	OPRM1 ag	m5-HT2A ag conf
COc1ccc(NC(=O)Nc2cccc3c2O[C@H](CN(C)S(C)(=O)=O)[C@@H](C)CN([C@H](C)CO)C3=O)cc1	-11	0	1	15	-1	.	.	.
Cc1ccc(C(=O)N2CCN(Cc3ccc4c(c3)OCO4)CC2)o1	0	20*	1	13	-1	-3	-1	12
O=c1[nH]c2cc3ccccc3cc2nc1-c1nnnn1Cc1ccccc1	-1	-2	.	.	.	.	.	.
Cc1sc2nc(SCc3ccc(C(=O)O)cc3)n(Cc3ccco3)c(=O)c2c1C	-3	16*	-2	19	-7	.	0	8
COc1cc(C(C)=O)ccc1OCC(O)CN1CCN(c2ccccc2)CC1 (stereo unspecified)	0	12	1	-5	4	.	.	.
Cc1ccc(C)c(NC(=O)CSc2nnc(-c3ccncc3)o2)c1	-12	1	6	.	.	.	.	.
Cc1cc(NS(=O)(=O)c2ccc(NC(=S)NC(=O)c3cccc(S(=O)(=O)N(C)C)c3)cc2)no1	-2	16*	-1	2	6	-1	-1	-4
CN1CCN(c2ncnc3c2ncn3[C@H]2CN(Cc3ccc(-c4ccccc4)cc3)C[C@@H](CO)O2)CC1	8	-2	.	.	.	.	.	.
O=C(NC1CCCC1)c1cccc(S(=O)(=O)N2CCCCC2)c1	-8	16*	1	2	3	4	0	10
O=c1[nH]c(C2CCN(S(=O)(=O)c3ccc(F)cc3)CC2)nc2c1nnn2Cc1ccc2c(c1)OCCO2	1	15*	-3	2	-10	.	-1	-4
CCOC(=O)/C=c1\s/c(=C\c2ccc(-c3ccccc3)cc2)c(=O)n1CC(=O)NCc1ccc2c(c1)OCO2	0	9	6	14	-1	-6	.	.
Cc1noc(C)c1-c1ccc(C(=O)NCc2cccnc2)c2occc12	-5	-2	.	.	.	.	.	.
CCc1nc2c(OCc3ccc(C(=O)N(C)C)cc3)cccn2c1N(C)C(=O)c1ccc(C)cc1	0	0	.	.	.	.	.	.
CSc1nnc(-c2cccc(NC(=S)NN)c2)o1	-14	27*	0	.	4	-7	0	-4
COCCN(C(=O)COC(=O)C1CCCCC1)c1c(N)n(Cc2ccccc2)c(=O)[nH]c1=O	0	16*	.	.	-2	.	-1	-4
COc1cc(OC)cc(C(=O)Oc2ccc(/C=N/Nc3nc4ccccc4s3)cc2OC)c1	-5	22*	2	-2	-11	9	0	-2
CC(c1nc2ccccc2[nH]1)N(C(=O)Cc1csc2ccccc12)c1cccnc1 (stereo unspecified)	-4	1	.	.	.	.	.	.
COc1ccc(CC2(CO)CCN(Cc3cc4ccccc4o3)CC2)cc1	-1	40*	-2	9	-7	-1	-1	66*
